Key:
Assay in all cases: DAPPL (digital affinity profiling via proximity ligation, sequencing); 10 mM Tris-HCl pH 7.5, 50 mM NaCl, 1 mM DTT, 4% glycerol, room temperature, 30 min; GST-TFs on glutathione beads, 16-mer random dsDNA library, 0.1% formaldehyde crosslink after washing; high values mean tight binding
FLI1 = biological target: T1, FLI1 (Homo sapiens, UniProt Q01543 1-452); conditions: protein: recombinant; tags: N-terminal GST; dsDNA, one strand shown
T1 sequence: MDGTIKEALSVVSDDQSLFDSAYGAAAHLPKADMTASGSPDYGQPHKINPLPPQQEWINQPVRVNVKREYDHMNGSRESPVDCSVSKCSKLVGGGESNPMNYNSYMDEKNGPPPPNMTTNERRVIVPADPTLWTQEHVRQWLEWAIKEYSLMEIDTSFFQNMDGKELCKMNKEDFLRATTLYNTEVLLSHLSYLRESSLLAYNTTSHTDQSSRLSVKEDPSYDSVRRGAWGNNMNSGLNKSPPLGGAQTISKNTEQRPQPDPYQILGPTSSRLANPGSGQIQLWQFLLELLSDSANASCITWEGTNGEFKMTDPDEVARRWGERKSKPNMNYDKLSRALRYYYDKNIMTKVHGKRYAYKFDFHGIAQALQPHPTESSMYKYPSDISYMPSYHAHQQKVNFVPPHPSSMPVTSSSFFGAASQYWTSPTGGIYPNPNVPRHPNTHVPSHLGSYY
Summary of the method: (§1)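 The binding signal reported is, for every hexamer, its read frequency for a factor over its read frequency for the tag-only sample. Reads came from pools of yeast-expressed, GST-fused human transcription factors on glutathione beads, barcoded with DNA and mixed with that sample, which were incubated with 200 nmole of a random double-stranded 16-mer DNA library in Tris/NaCl/DTT/glycerol buffer at room temperature for 30 min. After washing, the pools were crosslinked with 0.1% formaldehyde, proximity-ligated with BsaI/T4 ligase for 1 h at 37 °C, PCR-amplified and sequenced on an Illumina NextSeq500.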

ELK1 = biological target: T2, ELK1 (Homo sapiens, UniProt P19419 1-428); conditions: protein: recombinant; tags: N-terminal GST; dsDNA, one strand shown
T2 sequence: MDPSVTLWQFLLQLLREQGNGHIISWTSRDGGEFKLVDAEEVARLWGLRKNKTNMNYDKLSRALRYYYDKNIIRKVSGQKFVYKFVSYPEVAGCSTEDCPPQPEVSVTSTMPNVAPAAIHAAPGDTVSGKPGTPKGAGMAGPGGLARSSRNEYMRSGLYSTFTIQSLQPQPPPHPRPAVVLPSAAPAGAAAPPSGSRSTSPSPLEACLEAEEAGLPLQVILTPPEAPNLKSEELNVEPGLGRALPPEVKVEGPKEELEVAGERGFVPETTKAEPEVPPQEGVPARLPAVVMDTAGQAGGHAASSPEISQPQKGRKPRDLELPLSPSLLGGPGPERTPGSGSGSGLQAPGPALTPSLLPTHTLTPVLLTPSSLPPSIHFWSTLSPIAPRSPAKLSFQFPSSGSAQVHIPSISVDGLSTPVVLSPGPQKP
Summary of the method: as §1

GABPA = biological target: T3, GABPA (Homo sapiens, UniProt Q06546 1-454); conditions: protein: recombinant; tags: N-terminal GST; dsDNA, one strand shown
T3 sequence: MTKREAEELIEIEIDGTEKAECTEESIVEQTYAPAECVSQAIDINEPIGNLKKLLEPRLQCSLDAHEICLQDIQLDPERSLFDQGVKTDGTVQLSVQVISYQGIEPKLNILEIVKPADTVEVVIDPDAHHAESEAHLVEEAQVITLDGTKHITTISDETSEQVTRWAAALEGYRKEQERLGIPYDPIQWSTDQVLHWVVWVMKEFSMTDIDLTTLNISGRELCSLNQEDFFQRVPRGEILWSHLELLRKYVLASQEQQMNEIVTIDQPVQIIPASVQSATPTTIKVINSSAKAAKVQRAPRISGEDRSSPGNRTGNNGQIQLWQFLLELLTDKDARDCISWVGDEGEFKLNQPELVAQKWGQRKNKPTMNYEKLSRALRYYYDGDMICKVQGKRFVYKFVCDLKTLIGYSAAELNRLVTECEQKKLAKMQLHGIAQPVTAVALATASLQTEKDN
Summary of the method: as §1

ERG = biological target: T4, ERG (Homo sapiens, UniProt P11308 1-479); conditions: protein: recombinant; tags: N-terminal GST; dsDNA, one strand shown
T4 sequence: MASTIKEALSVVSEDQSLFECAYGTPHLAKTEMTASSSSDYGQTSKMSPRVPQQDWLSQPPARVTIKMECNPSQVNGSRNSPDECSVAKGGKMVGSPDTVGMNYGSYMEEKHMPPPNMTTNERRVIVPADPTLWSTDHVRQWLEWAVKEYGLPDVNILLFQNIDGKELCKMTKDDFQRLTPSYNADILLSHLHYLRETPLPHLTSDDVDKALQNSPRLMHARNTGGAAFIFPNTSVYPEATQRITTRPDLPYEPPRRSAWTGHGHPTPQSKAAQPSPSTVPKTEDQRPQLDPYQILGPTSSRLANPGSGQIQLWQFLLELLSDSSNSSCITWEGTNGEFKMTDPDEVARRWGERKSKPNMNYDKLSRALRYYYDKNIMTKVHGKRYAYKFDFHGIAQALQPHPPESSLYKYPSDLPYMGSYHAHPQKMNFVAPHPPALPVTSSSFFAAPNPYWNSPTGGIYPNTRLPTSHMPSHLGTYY
Summary of the method: as §1

ELF1 = ELF1 (Homo sapiens, UniProt P32519 1-619); conditions: protein: recombinant; tags: N-terminal GST; dsDNA, one strand shown
Summary of the method: as §1

EHF = biological target: T5, EHF (Homo sapiens, UniProt Q9NZC4 1-300); conditions: protein: recombinant; tags: N-terminal GST; dsDNA, one strand shown
T5 sequence: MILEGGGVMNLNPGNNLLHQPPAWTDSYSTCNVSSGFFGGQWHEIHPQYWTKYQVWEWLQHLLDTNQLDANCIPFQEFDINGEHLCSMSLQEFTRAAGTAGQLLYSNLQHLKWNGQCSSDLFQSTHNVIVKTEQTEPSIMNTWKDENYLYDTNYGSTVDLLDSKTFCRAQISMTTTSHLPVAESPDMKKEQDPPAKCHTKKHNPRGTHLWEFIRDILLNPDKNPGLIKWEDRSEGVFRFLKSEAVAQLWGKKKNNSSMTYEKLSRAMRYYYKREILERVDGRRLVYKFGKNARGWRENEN
Summary of the method: as §1

SPI1 = SPI1 (Homo sapiens, UniProt P17947 1-270); conditions: protein: recombinant; tags: N-terminal GST; dsDNA, one strand shown
Summary of the method: as §1

SPIB = SPIB (Homo sapiens, UniProt Q01892 1-262); conditions: protein: recombinant; tags: N-terminal GST; dsDNA, one strand shown
Summary of the method: as §1

ELK3 = biological target: T6, ELK3 (Homo sapiens, UniProt P41970 1-407); conditions: protein: recombinant; tags: N-terminal GST; dsDNA, one strand shown
T6 sequence: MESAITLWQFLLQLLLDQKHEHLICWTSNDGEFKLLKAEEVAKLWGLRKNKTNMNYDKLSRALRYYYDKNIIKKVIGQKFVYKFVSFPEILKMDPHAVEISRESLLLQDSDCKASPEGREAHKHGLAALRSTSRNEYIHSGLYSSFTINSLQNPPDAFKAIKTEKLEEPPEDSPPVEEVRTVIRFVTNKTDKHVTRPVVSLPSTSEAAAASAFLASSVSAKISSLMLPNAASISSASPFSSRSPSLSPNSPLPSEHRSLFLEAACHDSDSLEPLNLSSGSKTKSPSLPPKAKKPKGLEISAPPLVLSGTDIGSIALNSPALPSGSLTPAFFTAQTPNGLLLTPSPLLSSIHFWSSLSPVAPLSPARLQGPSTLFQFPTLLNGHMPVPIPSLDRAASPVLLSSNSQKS
Summary of the method: as §1

FEV = biological target: T7, FEV (Homo sapiens, UniProt Q99581 1-238); conditions: protein: recombinant; tags: N-terminal GST; dsDNA, one strand shown
T7 sequence: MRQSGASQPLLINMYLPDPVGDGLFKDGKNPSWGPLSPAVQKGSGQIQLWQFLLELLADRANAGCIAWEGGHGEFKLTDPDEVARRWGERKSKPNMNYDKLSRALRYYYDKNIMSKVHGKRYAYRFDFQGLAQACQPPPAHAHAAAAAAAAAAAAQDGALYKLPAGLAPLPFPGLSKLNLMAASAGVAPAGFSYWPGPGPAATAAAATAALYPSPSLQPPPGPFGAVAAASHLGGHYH
Summary of the method: as §1

ETV5 = ETV5 (Homo sapiens, UniProt P41161 1-510); conditions: protein: recombinant; tags: N-terminal GST; dsDNA, one strand shown
Summary of the method: as §1

HSF1 = HSF1 (Homo sapiens, UniProt Q00613 1-529); conditions: protein: recombinant; tags: N-terminal GST; chain copies: 3; dsDNA, one strand shown
Summary of the method: as §1

SPIC = biological target: T8, SPIC (Homo sapiens, UniProt Q8N5J4 1-248); conditions: protein: recombinant; tags: N-terminal GST; dsDNA, one strand shown
T8 sequence: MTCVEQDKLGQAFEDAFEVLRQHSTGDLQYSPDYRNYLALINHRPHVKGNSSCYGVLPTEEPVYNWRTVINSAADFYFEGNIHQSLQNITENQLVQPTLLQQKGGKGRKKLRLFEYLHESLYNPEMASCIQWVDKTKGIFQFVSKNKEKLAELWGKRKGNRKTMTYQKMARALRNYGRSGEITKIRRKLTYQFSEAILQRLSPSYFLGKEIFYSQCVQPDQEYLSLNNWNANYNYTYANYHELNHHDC
Summary of the method: as §1

ELF4 = ELF4 (Homo sapiens, UniProt Q99607 1-663); conditions: protein: recombinant; tags: N-terminal GST; dsDNA, one strand shown
Summary of the method: as §1

ELK4 = biological target: T9, ELK4 (Homo sapiens, UniProt P28324-2 1-405); conditions: protein: recombinant; tags: N-terminal GST; dsDNA, one strand shown
T9 sequence: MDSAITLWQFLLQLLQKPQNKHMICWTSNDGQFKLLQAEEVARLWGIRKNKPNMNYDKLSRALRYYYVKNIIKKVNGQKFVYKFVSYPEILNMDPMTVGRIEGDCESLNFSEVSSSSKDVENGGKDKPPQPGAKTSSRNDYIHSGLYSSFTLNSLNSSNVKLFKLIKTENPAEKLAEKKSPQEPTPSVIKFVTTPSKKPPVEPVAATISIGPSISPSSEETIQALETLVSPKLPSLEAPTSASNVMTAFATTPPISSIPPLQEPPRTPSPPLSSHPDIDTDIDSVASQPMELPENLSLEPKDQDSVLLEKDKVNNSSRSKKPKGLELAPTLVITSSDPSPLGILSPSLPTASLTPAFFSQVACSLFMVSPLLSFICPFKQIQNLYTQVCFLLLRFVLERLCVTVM
Summary of the method: as §1

ETV2 = biological target: T10, ETV2 (Homo sapiens, UniProt O00321 1-342); conditions: protein: recombinant; tags: N-terminal GST; dsDNA, one strand shown
T10 sequence: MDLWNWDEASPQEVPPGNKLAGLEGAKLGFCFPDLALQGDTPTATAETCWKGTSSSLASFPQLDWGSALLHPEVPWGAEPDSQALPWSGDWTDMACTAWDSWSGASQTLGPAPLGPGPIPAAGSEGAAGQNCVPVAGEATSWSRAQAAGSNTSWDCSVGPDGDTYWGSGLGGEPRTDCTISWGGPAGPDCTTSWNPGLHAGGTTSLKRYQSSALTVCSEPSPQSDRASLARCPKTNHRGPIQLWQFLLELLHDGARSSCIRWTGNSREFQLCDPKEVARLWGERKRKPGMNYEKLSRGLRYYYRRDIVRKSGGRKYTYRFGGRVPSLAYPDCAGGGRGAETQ
Summary of the method: as §1

ELF3 = biological target: T11, ELF3 (Homo sapiens, UniProt P78545 1-371); conditions: protein: recombinant; tags: N-terminal GST; dsDNA, one strand shown
T11 sequence: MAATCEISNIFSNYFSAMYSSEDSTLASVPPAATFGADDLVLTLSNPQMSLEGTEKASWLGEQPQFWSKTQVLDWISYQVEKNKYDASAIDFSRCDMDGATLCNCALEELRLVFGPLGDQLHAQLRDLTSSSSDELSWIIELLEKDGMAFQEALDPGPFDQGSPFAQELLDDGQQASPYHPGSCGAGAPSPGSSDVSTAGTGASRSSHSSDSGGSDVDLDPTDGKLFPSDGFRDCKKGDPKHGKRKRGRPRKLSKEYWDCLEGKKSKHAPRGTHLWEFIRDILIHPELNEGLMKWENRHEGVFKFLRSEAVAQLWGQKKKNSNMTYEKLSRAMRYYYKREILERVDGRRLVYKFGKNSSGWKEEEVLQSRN
Summary of the method: as §1

CRX = CRX (Homo sapiens, UniProt O43186 1-299); conditions: protein: recombinant; tags: N-terminal GST; dsDNA, one strand shown
Summary of the method: as §1

ETV1 = ETV1 (Homo sapiens, UniProt P50549 1-477); conditions: protein: recombinant; tags: N-terminal GST; dsDNA, one strand shown
Summary of the method: as §1

Sequence of ELF1 (P32519 whole entry): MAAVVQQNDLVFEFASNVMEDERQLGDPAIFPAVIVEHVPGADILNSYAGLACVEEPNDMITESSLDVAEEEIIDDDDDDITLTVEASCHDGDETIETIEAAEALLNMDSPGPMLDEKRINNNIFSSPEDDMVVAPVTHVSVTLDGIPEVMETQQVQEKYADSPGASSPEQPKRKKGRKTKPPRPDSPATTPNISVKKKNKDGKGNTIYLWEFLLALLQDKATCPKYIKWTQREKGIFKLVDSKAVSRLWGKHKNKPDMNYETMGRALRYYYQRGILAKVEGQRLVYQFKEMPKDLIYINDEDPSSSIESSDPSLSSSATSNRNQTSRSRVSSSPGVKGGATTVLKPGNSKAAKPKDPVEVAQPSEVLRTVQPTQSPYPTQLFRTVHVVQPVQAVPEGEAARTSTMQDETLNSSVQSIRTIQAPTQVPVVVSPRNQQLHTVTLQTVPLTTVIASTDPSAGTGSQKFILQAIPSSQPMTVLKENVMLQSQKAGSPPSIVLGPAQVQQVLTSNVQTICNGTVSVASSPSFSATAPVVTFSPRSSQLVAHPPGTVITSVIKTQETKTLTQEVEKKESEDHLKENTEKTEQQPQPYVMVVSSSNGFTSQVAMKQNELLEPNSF
Sequence of ETV1 (P50549 whole entry): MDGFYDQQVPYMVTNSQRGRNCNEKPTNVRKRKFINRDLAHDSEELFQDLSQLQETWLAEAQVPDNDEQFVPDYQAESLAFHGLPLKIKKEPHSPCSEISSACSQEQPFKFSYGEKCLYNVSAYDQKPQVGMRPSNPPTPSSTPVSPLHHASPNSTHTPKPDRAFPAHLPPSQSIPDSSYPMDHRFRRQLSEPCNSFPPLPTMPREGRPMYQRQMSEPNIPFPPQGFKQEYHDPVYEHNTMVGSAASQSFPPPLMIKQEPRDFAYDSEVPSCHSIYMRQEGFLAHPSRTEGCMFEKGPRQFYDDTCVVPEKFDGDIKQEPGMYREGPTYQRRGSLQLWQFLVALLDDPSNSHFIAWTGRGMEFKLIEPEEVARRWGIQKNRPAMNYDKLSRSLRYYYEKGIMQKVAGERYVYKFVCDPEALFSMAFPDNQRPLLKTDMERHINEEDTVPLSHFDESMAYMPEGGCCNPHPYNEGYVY
Sequence of ELF4 (Q99607 whole entry): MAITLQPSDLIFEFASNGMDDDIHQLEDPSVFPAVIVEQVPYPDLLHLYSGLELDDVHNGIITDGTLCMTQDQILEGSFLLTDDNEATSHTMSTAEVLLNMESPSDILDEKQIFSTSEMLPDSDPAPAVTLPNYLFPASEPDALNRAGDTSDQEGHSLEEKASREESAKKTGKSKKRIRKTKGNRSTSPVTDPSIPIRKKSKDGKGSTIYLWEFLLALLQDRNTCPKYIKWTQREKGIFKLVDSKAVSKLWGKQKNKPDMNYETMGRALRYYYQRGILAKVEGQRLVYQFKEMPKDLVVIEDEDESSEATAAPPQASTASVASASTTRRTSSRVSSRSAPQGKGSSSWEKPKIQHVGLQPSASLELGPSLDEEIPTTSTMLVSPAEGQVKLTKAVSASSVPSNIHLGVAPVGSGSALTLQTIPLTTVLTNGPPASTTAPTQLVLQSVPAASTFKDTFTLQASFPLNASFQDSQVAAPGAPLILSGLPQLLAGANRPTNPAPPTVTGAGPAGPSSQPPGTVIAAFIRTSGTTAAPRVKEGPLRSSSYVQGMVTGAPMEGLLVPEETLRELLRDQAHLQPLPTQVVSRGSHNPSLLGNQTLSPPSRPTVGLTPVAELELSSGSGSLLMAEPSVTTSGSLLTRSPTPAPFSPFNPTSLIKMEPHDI
Sequence of HSF1 (Q00613 whole entry): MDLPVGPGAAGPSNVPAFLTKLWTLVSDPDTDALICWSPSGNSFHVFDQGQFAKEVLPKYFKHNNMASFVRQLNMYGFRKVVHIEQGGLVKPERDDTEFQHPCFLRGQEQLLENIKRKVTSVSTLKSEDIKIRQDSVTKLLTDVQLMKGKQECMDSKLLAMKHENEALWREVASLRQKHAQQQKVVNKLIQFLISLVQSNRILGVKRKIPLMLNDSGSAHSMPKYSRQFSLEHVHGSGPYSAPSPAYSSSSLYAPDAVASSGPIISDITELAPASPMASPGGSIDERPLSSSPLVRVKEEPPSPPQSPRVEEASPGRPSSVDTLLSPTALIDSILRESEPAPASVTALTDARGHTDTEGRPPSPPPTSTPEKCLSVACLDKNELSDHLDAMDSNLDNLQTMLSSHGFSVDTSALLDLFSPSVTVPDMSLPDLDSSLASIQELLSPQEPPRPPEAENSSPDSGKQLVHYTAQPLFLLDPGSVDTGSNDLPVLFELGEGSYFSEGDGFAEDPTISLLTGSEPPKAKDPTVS
Sequence of SPIB (Q01892 whole entry): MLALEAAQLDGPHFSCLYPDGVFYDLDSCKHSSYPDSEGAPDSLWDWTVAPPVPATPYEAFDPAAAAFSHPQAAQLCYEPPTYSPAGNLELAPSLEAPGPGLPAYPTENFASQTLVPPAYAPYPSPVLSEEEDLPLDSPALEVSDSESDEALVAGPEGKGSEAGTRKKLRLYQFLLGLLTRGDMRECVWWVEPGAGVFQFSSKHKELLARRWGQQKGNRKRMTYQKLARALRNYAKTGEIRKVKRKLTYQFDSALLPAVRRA
Sequence of CRX (O43186 whole entry): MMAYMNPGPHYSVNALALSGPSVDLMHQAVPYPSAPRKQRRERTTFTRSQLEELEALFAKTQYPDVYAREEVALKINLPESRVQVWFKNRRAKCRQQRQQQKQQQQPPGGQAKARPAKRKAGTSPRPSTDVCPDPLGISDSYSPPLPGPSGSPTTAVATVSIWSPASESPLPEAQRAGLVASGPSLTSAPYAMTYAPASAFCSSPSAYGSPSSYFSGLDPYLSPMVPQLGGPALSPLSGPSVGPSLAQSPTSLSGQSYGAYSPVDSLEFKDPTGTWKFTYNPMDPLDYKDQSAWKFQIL
Sequence of ETV5 (P41161 whole entry): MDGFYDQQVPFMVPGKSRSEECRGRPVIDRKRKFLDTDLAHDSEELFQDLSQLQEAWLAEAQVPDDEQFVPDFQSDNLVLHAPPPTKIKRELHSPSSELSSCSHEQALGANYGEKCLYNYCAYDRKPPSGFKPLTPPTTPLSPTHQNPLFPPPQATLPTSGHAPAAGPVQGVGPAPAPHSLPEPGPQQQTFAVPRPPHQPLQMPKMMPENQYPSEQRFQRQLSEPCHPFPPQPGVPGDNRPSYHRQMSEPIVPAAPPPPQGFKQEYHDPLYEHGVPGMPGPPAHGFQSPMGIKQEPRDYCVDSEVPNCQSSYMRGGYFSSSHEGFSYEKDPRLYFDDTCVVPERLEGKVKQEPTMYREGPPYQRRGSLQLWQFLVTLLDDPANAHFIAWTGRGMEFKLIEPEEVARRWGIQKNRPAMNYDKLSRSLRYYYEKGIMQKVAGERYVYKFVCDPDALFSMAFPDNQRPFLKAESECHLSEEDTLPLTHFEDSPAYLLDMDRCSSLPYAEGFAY

## CTAGAT
FLI1
  binding signal: 1.13 fold enrichment (6-mer frequency, TF over GST control)
ELK1
  binding signal: 1.18 fold enrichment (6-mer frequency, TF over GST control)
GABPA
  binding signal: 1.23 fold enrichment (6-mer frequency, TF over GST control)
ERG
  binding signal: 1.12 fold enrichment (6-mer frequency, TF over GST control)
ELF1
  binding signal: 1.15 fold enrichment (6-mer frequency, TF over GST control)
EHF
  binding signal: 1.17 fold enrichment (6-mer frequency, TF over GST control)
SPI1
  binding signal: 1.2 fold enrichment (6-mer frequency, TF over GST control)
SPIB
  binding signal: 1.17 fold enrichment (6-mer frequency, TF over GST control)
ELK3
  binding signal: 1.16 fold enrichment (6-mer frequency, TF over GST control)
FEV
  binding signal: 1.13 fold enrichment (6-mer frequency, TF over GST control)
ETV5
  binding signal: 1.19 fold enrichment (6-mer frequency, TF over GST control)
HSF1
  binding signal: 2.7 fold enrichment (6-mer frequency, TF over GST control)
SPIC
  binding signal: 1.16 fold enrichment (6-mer frequency, TF over GST control)
ELF4
  binding signal: 1.16 fold enrichment (6-mer frequency, TF over GST control)
ELK4
  binding signal: 1.17 fold enrichment (6-mer frequency, TF over GST control)
ETV2
  binding signal: 1.17 fold enrichment (6-mer frequency, TF over GST control)
ELF3
  binding signal: 1.15 fold enrichment (6-mer frequency, TF over GST control)
CRX
  binding signal: 1.83 fold enrichment (6-mer frequency, TF over GST control)
ETV1
  binding signal: 1.17 fold enrichment (6-mer frequency, TF over GST control)
